Results reported in PubChem BioAssay.
Active and inactive are the calls of the source.

Assays:
[1] = binders of probe aFSTL3 on microarray, primary screen, stem cell growth factor project, biochemical, small-molecule microarray, fluorescence 635/667 (AID 1064); details: higher = more signal;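 note: measures binding of the biotinylated anti-FSTL3 antibody to printed compounds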
[2] = binders from COS7 lysate, DM2A8 probe, primary screen, torsin A project, cell lysate, small-molecule microarray, fluorescence 635/667 (AID 1065); details: higher = more signal, COS7 lysate expressing mutant human TOR1A
[3] = binders of probe aFGF2 on microarray, primary screen, stem cell growth factor project, biochemical, small-molecule microarray, fluorescence 635/667 (AID 1067); details: higher = more signal;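 note: measures binding of biotinylated aFGF2 protein to printed compounds on slides; z-score merges feature fluorescence and signal-to-noise across triplicate slides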
[4] = binders of probe aFGF10 on microarray, primary screen, stem cell growth factor project, biochemical, small-molecule microarray, fluorescence 635/667 (AID 1071); details: higher = more signal;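 note: score merges 667 nm spot intensity and signal to noise from triplicate slides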
[5] = biological target: Neurogenic locus notch homolog protein 2 (Homo sapiens) (UniProt Q04721); test: Notch2 binders on small-molecule microarrays, primary screen, biochemical, small-molecule microarray, 635 nm fluorescence, stem cell growth factors (AID 1073); details: Notch2 binding, higher = more signal
[6] = biological target: Pro-neuregulin-1, membrane-bound isoform (Homo sapiens) (UniProt Q02297); test: NRG1 binders on small-molecule microarrays, primary screen, psychiatric disease protein project, biochemical, small-molecule microarray, fluorescence 635/667 (AID 1075); details: NRG1 binding, 635 nm fluorescence, higher = more signal;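 note: score combines 667 nm spot fluorescence with signal to noise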
[7] = test system: Neuregulin-1 EGF-like domain; test: binders of neuregulin-1 EGF-like domain, primary screen, biochemical, small-molecule microarray, 635 nm fluorescence (AID 1081); details: small-molecule microarray binding, higher = more signal;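 note: binding of the protein to compounds printed on small-molecule microarray slides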
[8] = FRG1 promoter luciferase signal modulators, primary screen, FRG1 inhibition for FSHD, cell-based, C2C12 myotubes, firefly/Renilla luciferase, luminescence (AID 1084); details: higher = more signal, called active from +8 up or from −8 down
[9] = binders of probe aFST on microarray, primary screen, stem cell growth factor project, biochemical, small-molecule microarray, fluorescence 635/667 (AID 1086); details: higher = more signal;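 note: score merges 667 nm fluorescence with signal-to-noise of each printed compound spot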
[10] = binders of probe aHhip on microarray, primary screen, stem cell growth factor project, biochemical, small-molecule microarray, fluorescence 635/667 (AID 1087); details: higher = more signal;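 note: score merges spot fluorescence at 667nm with spot signal to noise ratio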
[11] = test system: PRMT1 (protein arginine N-methyltransferase 1); test: PRMT1 binders on small-molecule microarrays, primary screen, biochemical, small-molecule microarray, 635 nm fluorescence (AID 1088); details: small-molecule microarray binding, higher = more signal;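 note: binding of Prmt1 protein to compounds spotted on small-molecule microarray slides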
[12] = yeast growth modulation, basal conditions, primary screen, YJM789 clinical isolate, OD600, 24 h (AID 1089);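 note: growth of clinical yeast isolate S. cerevisiae YJM 789 seeded 1000 cells per well; test concentration not given here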; details: S. cerevisiae YJM789 growth, higher = more signal, called active from +8 up or from −8 down
[13] = fission yeast growth modulation, primary screen, strain 972, OD600, 24 h, no modulator (AID 1090);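 note: basal condition with compound alone and no growth modifier present; test concentration not given here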; details: S. pombe 972 growth, higher = more signal, called active from +8 up or from −8 down
[14] = S. cerevisiae growth modulation with rapamycin, primary screen, strain BY4716, OD600, 96 h (AID 1091); details: higher = more signal, called active from +8 up or from −8 down; note: test concentration not given here
[15] = biological target: Torsin-1A-interacting protein 2 (Homo sapiens) (UniProt Q8NFQ8); test: LULL1 binders on small-molecule microarray, primary screen, cell lysate, human LULL1 lysate, 635/667 nm fluorescence (AID 1092); details: hLULL1 lysate binding, 635 nm fluorescence, higher = more signal;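 note: probe is lysate of COS7 cells overexpressing human LULL1; score merges per-feature 667 nm fluorescence with signal-to-noise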
[16] = E. coli growth modulation, two-sided OD650, primary screen, E. coli filamentation project, strain DRC41, 24 h (AID 1093); details: OD650, 24 h, higher = more signal, called active from +8 up or from −8 down;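 note: MC1000 strain lacking acrAB efflux and sulA so SOS filamentation is blocked; test concentration not given here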
[17] = small-molecule microarray binders of probe aLefty2, primary screen, biochemical, biotinylated probe, 635/667 nm fluorescence (AID 1094); details: higher = more signal;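 note: score merges spot fluorescence near 667 nm with spot signal-to-noise ratio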
[18] = test system: Noggin (protein binding on small-molecule microarray); test: Noggin binders on small-molecule microarray, primary screen, biochemical, 635/667 nm fluorescence (AID 1095); details: 635 nm fluorescence, higher = more signal;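 note: score merges 667 nm feature fluorescence with signal to noise over triplicate slides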
[19] = biological target: Neurogenic locus notch homolog protein 3 (Homo sapiens) (UniProt Q9UM47); test: NOTCH3 binders on small-molecule microarray, primary screen, biochemical, 635/667 nm fluorescence (AID 1096); details: NOTCH3 binding, 635 nm fluorescence, higher = more signal
[20] = small-molecule microarray binders of probe aEGFR, primary screen, biochemical, biotinylated probe, 635/667 nm fluorescence (AID 1097); details: higher = more signal;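 note: probe is a biotinylated anti-EGFR antibody binding compounds printed on slides; score combines fluorescence near 667 nm and signal to noise of each spot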

Sequence of Torsin-1A-interacting protein 2 (Homo sapiens) (Q8NFQ8 whole entry, looked up): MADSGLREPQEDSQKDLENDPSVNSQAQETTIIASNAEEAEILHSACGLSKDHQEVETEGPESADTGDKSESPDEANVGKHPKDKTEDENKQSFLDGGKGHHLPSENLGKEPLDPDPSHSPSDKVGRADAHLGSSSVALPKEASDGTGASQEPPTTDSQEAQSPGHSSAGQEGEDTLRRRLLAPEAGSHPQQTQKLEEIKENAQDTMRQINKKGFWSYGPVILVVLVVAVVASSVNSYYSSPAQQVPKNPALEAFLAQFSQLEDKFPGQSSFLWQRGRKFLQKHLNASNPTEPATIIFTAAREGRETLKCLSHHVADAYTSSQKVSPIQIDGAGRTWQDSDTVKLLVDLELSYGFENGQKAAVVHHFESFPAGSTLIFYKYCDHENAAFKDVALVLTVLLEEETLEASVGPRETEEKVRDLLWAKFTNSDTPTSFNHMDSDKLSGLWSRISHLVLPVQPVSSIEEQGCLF
Sequence of Pro-neuregulin-1, membrane-bound isoform (Homo sapiens) (Q02297 whole entry, looked up, the tested form may be a part, canonical isoform): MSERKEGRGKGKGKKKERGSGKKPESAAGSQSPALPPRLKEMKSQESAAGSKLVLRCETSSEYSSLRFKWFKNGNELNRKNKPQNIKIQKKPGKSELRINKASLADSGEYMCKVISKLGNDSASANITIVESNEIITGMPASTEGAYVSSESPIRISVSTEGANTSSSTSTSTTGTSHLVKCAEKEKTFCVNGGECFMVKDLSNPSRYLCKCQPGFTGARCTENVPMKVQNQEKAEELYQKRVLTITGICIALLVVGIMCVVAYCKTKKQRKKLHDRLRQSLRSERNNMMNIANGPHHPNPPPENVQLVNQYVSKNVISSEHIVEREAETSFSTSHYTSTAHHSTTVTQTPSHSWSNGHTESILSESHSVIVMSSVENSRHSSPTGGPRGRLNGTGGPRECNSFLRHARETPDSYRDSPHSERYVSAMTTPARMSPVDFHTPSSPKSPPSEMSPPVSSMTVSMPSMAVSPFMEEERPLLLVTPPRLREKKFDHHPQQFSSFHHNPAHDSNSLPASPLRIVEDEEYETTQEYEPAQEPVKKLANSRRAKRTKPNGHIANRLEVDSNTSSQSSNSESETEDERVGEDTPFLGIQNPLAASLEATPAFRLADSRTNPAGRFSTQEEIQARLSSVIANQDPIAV
Sequence of Neurogenic locus notch homolog protein 2 (Homo sapiens) (Q04721 whole entry, looked up, canonical isoform): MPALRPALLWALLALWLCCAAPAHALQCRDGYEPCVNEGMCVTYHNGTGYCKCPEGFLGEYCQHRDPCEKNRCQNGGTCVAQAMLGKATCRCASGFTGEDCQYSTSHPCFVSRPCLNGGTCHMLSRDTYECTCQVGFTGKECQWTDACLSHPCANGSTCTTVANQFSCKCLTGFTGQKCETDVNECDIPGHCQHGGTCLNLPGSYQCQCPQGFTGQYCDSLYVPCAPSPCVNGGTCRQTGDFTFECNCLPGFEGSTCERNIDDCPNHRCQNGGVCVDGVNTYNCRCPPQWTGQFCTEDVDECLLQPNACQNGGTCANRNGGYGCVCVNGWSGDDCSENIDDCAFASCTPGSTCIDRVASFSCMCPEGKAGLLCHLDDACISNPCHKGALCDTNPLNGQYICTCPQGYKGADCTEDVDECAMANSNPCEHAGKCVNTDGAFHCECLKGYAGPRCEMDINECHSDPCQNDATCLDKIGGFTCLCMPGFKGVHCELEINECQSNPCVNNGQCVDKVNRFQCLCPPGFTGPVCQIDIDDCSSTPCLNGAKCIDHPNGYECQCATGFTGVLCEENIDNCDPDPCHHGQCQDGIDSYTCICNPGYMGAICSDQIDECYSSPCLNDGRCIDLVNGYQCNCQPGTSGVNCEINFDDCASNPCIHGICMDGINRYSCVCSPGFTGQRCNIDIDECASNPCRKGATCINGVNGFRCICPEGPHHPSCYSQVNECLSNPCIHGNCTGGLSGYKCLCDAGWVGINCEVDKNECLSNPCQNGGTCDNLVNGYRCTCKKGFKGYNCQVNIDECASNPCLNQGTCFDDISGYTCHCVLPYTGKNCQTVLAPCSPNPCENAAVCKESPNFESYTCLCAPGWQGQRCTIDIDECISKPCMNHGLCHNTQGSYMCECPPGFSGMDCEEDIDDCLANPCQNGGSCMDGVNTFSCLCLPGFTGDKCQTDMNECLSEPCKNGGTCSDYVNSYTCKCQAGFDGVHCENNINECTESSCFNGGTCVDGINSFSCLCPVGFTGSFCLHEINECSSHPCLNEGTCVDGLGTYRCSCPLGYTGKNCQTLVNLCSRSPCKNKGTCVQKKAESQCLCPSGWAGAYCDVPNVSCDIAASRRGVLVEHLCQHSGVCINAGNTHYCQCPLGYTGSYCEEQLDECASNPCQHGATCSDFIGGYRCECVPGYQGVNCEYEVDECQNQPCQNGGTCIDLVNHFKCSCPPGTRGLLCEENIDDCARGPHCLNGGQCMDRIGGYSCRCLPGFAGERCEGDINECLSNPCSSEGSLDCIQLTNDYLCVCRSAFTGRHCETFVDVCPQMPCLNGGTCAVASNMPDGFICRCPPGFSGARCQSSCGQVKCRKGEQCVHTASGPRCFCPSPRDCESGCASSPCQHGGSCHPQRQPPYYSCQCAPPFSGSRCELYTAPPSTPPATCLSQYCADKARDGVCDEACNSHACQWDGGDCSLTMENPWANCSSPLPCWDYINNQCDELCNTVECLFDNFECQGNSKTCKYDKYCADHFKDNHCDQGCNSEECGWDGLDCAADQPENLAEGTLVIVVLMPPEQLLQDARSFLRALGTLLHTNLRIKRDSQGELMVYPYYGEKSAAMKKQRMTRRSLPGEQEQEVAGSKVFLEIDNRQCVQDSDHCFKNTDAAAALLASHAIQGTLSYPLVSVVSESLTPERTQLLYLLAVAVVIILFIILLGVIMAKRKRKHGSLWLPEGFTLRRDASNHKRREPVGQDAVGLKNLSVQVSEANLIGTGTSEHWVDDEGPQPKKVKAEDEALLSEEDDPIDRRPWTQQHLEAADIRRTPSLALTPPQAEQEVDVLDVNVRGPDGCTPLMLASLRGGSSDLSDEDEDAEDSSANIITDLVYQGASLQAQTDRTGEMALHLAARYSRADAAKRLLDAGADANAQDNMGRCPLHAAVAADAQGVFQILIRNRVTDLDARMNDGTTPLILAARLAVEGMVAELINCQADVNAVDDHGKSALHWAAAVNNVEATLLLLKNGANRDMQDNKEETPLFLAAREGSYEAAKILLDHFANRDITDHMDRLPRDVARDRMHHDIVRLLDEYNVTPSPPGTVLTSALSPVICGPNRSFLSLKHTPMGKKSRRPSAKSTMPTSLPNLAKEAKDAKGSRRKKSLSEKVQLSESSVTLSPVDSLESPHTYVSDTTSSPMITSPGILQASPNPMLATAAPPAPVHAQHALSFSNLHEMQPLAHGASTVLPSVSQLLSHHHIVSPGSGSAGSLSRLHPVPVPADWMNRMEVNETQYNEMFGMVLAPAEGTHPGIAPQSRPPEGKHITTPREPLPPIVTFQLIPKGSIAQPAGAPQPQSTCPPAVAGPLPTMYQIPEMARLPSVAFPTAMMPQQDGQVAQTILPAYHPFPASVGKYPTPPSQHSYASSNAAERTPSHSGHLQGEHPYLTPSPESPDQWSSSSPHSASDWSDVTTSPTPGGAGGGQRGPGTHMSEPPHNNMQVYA

SMILES | composite z-score [1] | composite z-score [2] | composite z-score [3] | composite z-score [4] | composite z-score [5] | composite z-score [6] | composite z-score [7] | z-score [8] | composite z-score [9] | composite z-score [10] | composite z-score [11] | z-score [12] | z-score [13] | z-score [14] | composite z-score [15] | z-score [16] | composite z-score [17] | composite z-score [18] | composite z-score [19] | composite z-score [20]
COc1cc(OC)c(C(O)C2C=CC3C(=O)N(c4ccccc4)C(=O)C3N2Nc2ccc(C#N)cc2)cc1Br (stereo not given) | 1.03 | -0.223 | 0.353 | 1.17 | 1.31 | 1.75 | 1.34 | -0.647 (inactive) | 1.73 | 0.219 | 0.977 | -0.459 (inactive) | 1.86 (inactive) | -0.772 (inactive) | 2.64 | -0.409 (inactive) | 0.929 | -0.109 | 1.15 | 0.621
CCC[C@@H]1C[C@@]1(CCC)[C@@H](NP(=O)(c1ccccc1)c1ccccc1)c1ccc(Cl)cc1 | 0.337 | -0.23 | 0.0368 | -0.387 | -0.615 | -0.23 | -0.414 | 1.8 (inactive) | -0.223 | 0.982 | -0.189 | 1.2 (inactive) | 0.095 (inactive) | 0.956 (inactive) | 0.334 | -1.79 (inactive) | -0.0703 | 0.112 | -0.151 | -0.233
Cc1ccc(S[C@]2(C(=O)NC3CC3)CC(=O)N(Cc3ccccc3Cl)[C@@H]2c2ccc(CO)cc2I)cc1 | 0.29 | 0.132 | -0.106 | 0.171 | 0.0538 | 1.72 | 1.24 | -2.19 (inactive) | -0.0129 | -0.123 | 1.54 | -0.362 (inactive) | -1.83 (inactive) | 0.67 (inactive) | 3.22 | 0.481 (inactive) | 0.0448 | 1.34 | 0.304 | -0.0238
CO[C@H]1O[C@H](CO)[C@@H](OC(=O)Nc2ccc(C(F)(F)F)cc2)[C@H](OC(=O)Nc2ccc3c(c2)OCO3)[C@H]1OC(=O)Nc1ccc2c(c1)OCO2 | 0.303 | 1.15 | 0.0557 | 0.794 | 1.41 | 1.6 | 1.3 | 6.45 (inactive) | 0.557 | 0.176 | 1.54 | 0.724 (inactive) | 0.908 (inactive) | 14.9 (active) | 3.03 | -0.298 (inactive) | 0.0631 | 0.293 | 1.11 | 0.104
COc1ccc(NC(=O)O[C@H]2[C@H](OC(=O)Nc3ccc4c(c3)OCO4)[C@@H](OC(=O)Nc3ccc4c(c3)OCO4)[C@@H](OC)O[C@@H]2CO)cc1 | 0.157 | -0.0536 | 0.0397 | 0.639 | 0.922 | 1.57 | 1.2 | 6.75 (inactive) | 0.4 | -0.0296 | 1.56 | 1.5 (inactive) | 1.61 (inactive) | -0.31 (inactive) | 3.66 | 1.93 (inactive) | -0.0396 | 0.89 | 1.08 | -0.0953
CC(C)(C)OC(=O)CC[C@]1(C(=O)O)N=C(c2ccc(OCCCO)cc2)O[C@H]1c1ccccc1CN=[N+]=[N-] | -0.169 | -0.246 | 0.0911 | 0.113 | 0.261 | 1 | 1.45 | 2.04 (inactive) | 0.794 | -0.409 | -0.619 | 0.832 (inactive) | 0.291 (inactive) | -0.683 (inactive) | 2 | 0.275 (inactive) | -0.0991 | -0.465 | 0.168 | -0.103
COc1ccc(NN2C(C(O)c3ccccn3)C=CC3C(=O)N(C4CCCCC4)C(=O)C32)cc1 (stereo not given) | -0.218 | -0.287 | 0.0944 | 0.467 | 1.59 | 1.36 | 1.17 | 3.21 (inactive) | 1.29 | -0.152 | 1.56 | -0.199 (inactive) | -0.121 (inactive) | 0.151 (inactive) | 3.26 | 0.265 (inactive) | 0.282 | 0.05 | 1.05 | 0.134
COCCOC(=O)N1C(=O)[C@@]2(c3cc(C#CC4=CCCCC4)ccc31)[C@H](c1ccccc1OCCO)N1[C@H](c3ccccc3)[C@H](c3ccccc3)OC(=O)[C@H]1[C@@H]2C(=O)N1CCc2cc(OC)c(OC)cc2C1 | -0.516 | 0.433 | 0.0571 | 0.515 | 1.18 | 0.319 | 1.07 | -0.202 (inactive) | 0.401 | -0.521 | 1.55 | 1.83 (inactive) | 0.819 (inactive) | 3.63 (inactive) | 0.889 | -0.0749 (inactive) | -0.479 | 0.676 | 1.08 | -0.33
C#CCNC(=O)[C@H](Cc1ccccc1)NC(=O)[C@@H](N=[N+]=[N-])C(C)C | -0.57 | -0.003 | -0.0894 | 0.334 | 1.04 | 0.452 | 1.08 | 0.171 (inactive) | 0.16 | -0.409 | 0.911 | -0.611 (inactive) | 0.139 (inactive) | -0.229 (inactive) | 1.57 | 0.35 (inactive) | -0.116 | 0.434 | 0.5 | -0.071
NC(=O)NCC#Cc1ccc2c(c1)[C@]1(C(=O)N2)[C@H](C(=O)Nc2nc3ccccc3s2)[C@H]2C(=O)O[C@H](c3ccccc3)[C@H](c3ccccc3)N2[C@@H]1c1ccc(O)cc1 | 0.187 | 0.544 | -0.0415 | 0.604 | 0.455 | 0.339 | -0.15 | 1.46 (inactive) | 0.623 | 0.142 | 1.41 | 3.89 (inactive) | 3.26 (inactive) | 7.47 (inactive) | -0.569 | 2.01 (inactive) | 0.14 | 0.614 | 1.05 | -0.0701
